Measurements published in PubChem BioAssay (NCATS).
Inconclusive results are not listed. Unmarked numbers belong to inactive results. Activity calls are given as the source filed them. The call rests on the fitted dose curve; in most records, active means well fitted inhibition curve with a large enough effect; inconclusive means small, poorly fitted or top-dose-only effect; inactive means flat fitted curve, though single readings scatter.

molecular target: Calcium and integrin-binding protein 1 (Homo sapiens) (UniProt Q99828); assay: Primary qHTS for Identification of Calcium Integrin Binding Protein 1 (CIB1) Competitor (AID 1508620); conditions: CIB1-GST / FITC-alphaIIb peptide fluorescence polarization; series mostly up to 57.7 µM; activity change, negative = inhibition: at the top concentration;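 further: GST tagged CIB1 binding a fluorescein labelled alphaIIb integrin peptide tracer; top concentration of the series differs between compounds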
Sequence (Q99828 whole entry, looked up): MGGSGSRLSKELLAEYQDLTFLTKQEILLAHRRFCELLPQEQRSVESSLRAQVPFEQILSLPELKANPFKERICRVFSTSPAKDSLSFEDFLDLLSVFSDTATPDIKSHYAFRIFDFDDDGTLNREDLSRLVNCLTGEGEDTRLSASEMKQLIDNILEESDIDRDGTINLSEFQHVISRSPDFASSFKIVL
How it was run: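 CIB1-GST (1 uM final) and compound incubated 15 min at room temperature before adding FITC-alphaIIb peptide tracer (100 nM final). Competition for binding read by fluorescence polarization (ex 480, em 540) after another 15 min at room temperature.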
On the % scale 0 is the no-effect control and ±100 the full control effect.

Compared with FC(F)(F)c1cc(C(F)(F)F)c2ccc3nc(-c4nnco4)cn3c2n1, O=C(NCC(=O)N1CC[C@H](NC2CCC(O)(c3ccc(-c4ncccn4)cn3)CC2)C1)c1cccc(C(F)(F)F)c1 (stereo partly specified) is higher in “activity change, negative = inhibition” value: 3.19% [at 114 µM] for the first, 4.57% [at 114 µM] for the second.

First: Cc1[nH]cnc1C1CCN(c2nc3cccc4c3n2CCC4=O)CC1
Second: O=C(O)[C@H]1CCCC[C@H]1C(=O)N1CCc2ccccc2[C@H]1CN1C(=O)c2ccccc2C1=O
The “activity change, negative = inhibition” value of the first is lower: 0.388% [at 114 µM] for the first, 1.56% [at 114 µM] for the second.

First: COc1ccc(C)c2sc(NC(=O)c3ccncc3)nc12
Second: COc1cc2c(cc1OC)CN(C(=O)[C@@H](NCc1ccncc1)C(C)(C)C)CC2
The “activity change, negative = inhibition” value of the first is higher: 1.1% [at 114 µM] for the first, 0.379% [at 114 µM] for the second.

Going from CC1(C)CC2C(C1)C1(C)CCC13OC3(CO)C2O (stereo unspecified) to CC1=C2[C@@H]([C@H](C)CC[C@H]2/C=C(\C)C(=O)O)[C@H](O)C1, the “activity change, negative = inhibition” value falls from -0.844% [at 114 µM] to -3.68% [at 114 µM].

First: OC[C@H]1O[C@@H](OCCc2ccc(O)cc2)[C@H](O)[C@@H](O)[C@@H]1O
Second: O=c1c2cccnc2n(-c2cccc([N+](=O)[O-])c2)c(=O)n1Cc1ccncc1
The “activity change, negative = inhibition” value of the first is lower: -1.89% [at 114 µM] for the first, 3.01% [at 114 µM] for the second.

With C1CCN2CC3C[C@@H](CN4CCCC[C@@H]34)[C@H]2C1 the “activity change, negative = inhibition” value was 3.88% [at 114 µM].

Going from OC[C@H]1O[C@@H](Oc2ccc3c(c2)OC[C@H]2c4cc5c(cc4O[C@@H]32)OCO5)[C@H](O)[C@@H](O)[C@@H]1O to COc1cc(CC(COC2OC(CO)C(O)C(O)C2O)c2cc(/C=C/CO)cc(OC)c2O)ccc1O (stereo unspecified), the “activity change, negative = inhibition” value falls from -0.311% to -1.82%.

Compared with CC(C)(O)c1ccc2c(c1)C(O)CC1C(C)(C(=O)O)CCCC21C (stereo unspecified), CCC(C)(O)C(O)C(=O)OCc1ccc(O[C@@H]2O[C@H](CO)[C@@H](O)[C@H](O)[C@H]2O)c(OC)c1 (stereo partly specified) is lower in “activity change, negative = inhibition” value: 3.29% for the first, -6.18% for the second.

Going from COc1c2c(c(C)c3c1C(=O)OC3)O[C@@]1(C)C[C@@H](O)[C@]34O[C@](OC)(CC[C@]3(C)[C@H]1C2)OC4(C)C to C=C1CC2[C@]3(C)C(=C(O)C(=O)[C@@]2(C)[C@]2(C(=O)OC)C(=O)C(C)OC(=O)[C@@]12C)C(C)(C)C(=O)CC3O (stereo partly specified), the “activity change, negative = inhibition” value rises from -4.67% to -4.56%.

Compared with COC1=Cc2c(nc3n(c2=O)C(C)C(=O)NC3(O)C(C)C)OC=C1 (stereo unspecified), CC1=CC(=O)CC(C)(C)C1CCC(C)OC1OC(COC(=O)c2cc(O)c(O)c(O)c2)C(O)C(O)C1O (stereo unspecified) is higher in “activity change, negative = inhibition” value: -6.05% for the first, -5.6% for the second.

Compared with C=CCc1ccc(O[C@@H]2O[C@H](CO[C@@H]3O[C@H](CO)[C@@H](O)[C@H](O)[C@H]3O)[C@@H](O)[C@H](O)[C@H]2O)c(O)c1, C[C@@H]1O[C@@H](OC[C@H]2O[C@@H](OCCc3ccccc3)[C@H](O)[C@@H](O)[C@@H]2O)[C@H](O)[C@H](O)[C@H]1O is higher in “activity change, negative = inhibition” value: 1.33% for the first, 4.77% for the second.

Compared with COC(=O)[C@H](OC(C)=O)[C@H]1C(C)(C)C(=O)[C@H]2CC3=C4CC(=O)O[C@@H](c5ccoc5)[C@]4(C)CCC3[C@@]1(C)C2=O (stereo partly specified), O=C(/C=C/c1ccc(O)cc1)OCC1=CC2OC(=O)C3=CO[C@@H](O[C@@H]4O[C@H](CO)[C@@H](O)[C@H](O)[C@H]4O)[C@H]1[C@@H]32 (stereo partly specified) is higher in “activity change, negative = inhibition” value: -2.09% for the first, -0.472% for the second.

For O=C(O[C@H]1[C@@H]2C=CO[C@@H](O[C@@H]3O[C@H](CO)[C@@H](O)[C@H](O)[C@H]3O)[C@@H]2[C@@]2(CO)O[C@@H]12)c1ccc(O)cc1, the “activity change, negative = inhibition” value was 5.41%.

Compared with COc1c(OC2OC(CO)C(O)C(O)C2O)ccc(O)c1C(=O)OCc1ccccc1O[C@@H]1O[C@H](CO)[C@@H](O)[C@H](O)[C@H]1O (stereo partly specified), C=C1[C@H]2[C@H](O[C@@H]3O[C@H](COC(=O)/C=C/c4cc(OC)c(O)c(OC)c4)[C@@H](O)[C@H](O)[C@H]3O)OC=C(C(=O)O)[C@H]2C[C@@H]1O is lower in “activity change, negative = inhibition” value: 1% [at 30.2 µM] for the first, -7.13% [at 30.2 µM] for the second.

Compared with CC(=O)O[C@@H]1C[C@@]23C[C@@]24CC[C@H](OC2OC[C@@H](O)[C@H](O)[C@H]2O)C(C)(C)[C@@H]4CC[C@H]3[C@]2(C)CC3OC4(C[C@@H](C)C3[C@@]12C)OCC1(C)OC14 (stereo partly specified), CC1(C)CC[C@]2(C(=O)O)CC[C@]3(C)C(=CCC4[C@@]5(C)CC[C@H](O[C@@H]6O[C@H](C(=O)O)[C@@H](O)[C@H](O)[C@H]6O)C(C)(CO)C5CC[C@]43C)C2C1 (stereo partly specified) is lower in “activity change, negative = inhibition” value: -2.72% [at 30.2 µM] for the first, -5.54% [at 30.2 µM] for the second.

With CCC(NC(=O)CC(NC(=O)C(CO)NC(=O)C(CC)NC(=O)c1ccc[nH]1)c1ccccc1)C(=O)O (stereo unspecified) the “activity change, negative = inhibition” value was 4.31% [at 30.2 µM].

For Cc1ccc(C(=O)Nc2ccc(Oc3cc4cnn(C)c4cc3-c3cn[nH]c3)c(F)c2)c(=O)n1-c1ccc(F)cc1, the Potency was “inactive”.
In the case of NC1CCC(N[C@@H]2C[C@H]2c2ccccc2)CC1 (stereo partly specified), the Potency was “inactive”.
